Hit rate of the full screen: of about 340,000 compounds, about 100 (0.029%) were called active. A call without a number means that no potency is given here. Not shown: some 8% with an inconclusive outcome. Calls come from the whole dose curve. The sample as a whole holds a higher share of actives than the screen did. Where a SMILES comes first, the peptide text is derived from it. [ ]: non-standard residue; d: D form. ξ: configuration not given here. Ac5c = NC1(C(=O)O)CCCC1; ξS = NC(CO)C(=O)O

Sequence of Importin subunit beta-1 (Homo sapiens) (Q14974 whole entry, looked up): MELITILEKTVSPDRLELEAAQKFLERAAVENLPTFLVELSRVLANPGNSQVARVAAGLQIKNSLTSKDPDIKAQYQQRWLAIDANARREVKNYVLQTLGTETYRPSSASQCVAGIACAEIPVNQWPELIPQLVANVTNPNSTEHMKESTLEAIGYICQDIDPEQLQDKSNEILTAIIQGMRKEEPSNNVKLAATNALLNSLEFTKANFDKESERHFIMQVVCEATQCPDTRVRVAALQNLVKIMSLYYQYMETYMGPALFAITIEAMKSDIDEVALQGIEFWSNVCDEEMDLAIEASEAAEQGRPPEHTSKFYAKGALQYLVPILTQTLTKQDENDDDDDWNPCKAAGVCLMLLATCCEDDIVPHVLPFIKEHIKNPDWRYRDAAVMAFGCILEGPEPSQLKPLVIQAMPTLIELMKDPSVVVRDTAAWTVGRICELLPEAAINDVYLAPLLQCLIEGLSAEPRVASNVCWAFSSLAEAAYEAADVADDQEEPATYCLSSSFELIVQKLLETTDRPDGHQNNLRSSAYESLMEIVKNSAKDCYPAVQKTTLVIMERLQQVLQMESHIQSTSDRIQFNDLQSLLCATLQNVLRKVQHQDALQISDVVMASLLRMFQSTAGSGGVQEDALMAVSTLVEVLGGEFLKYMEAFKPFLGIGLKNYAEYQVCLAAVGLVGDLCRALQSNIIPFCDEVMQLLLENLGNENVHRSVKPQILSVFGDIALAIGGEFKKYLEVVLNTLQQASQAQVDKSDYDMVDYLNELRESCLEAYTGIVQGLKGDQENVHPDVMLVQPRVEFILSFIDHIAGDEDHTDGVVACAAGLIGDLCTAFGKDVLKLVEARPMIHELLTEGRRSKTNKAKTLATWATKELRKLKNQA

The target of this experiment is Importin subunit beta-1 (Homo sapiens) (UniProt Q14974). Put plainly: qHTS Assay for Inhibitors of Rango (Ran-regulated importin-beta cargo) - Importin beta complex formation. Note: nearly all actives have a fitted effect of over 15% in size. The note with it: Rango CFP/YFP FRET sensor + importin beta, 45 min; series mostly up to 92.2 µM. The source says:
NIH Molecular Libraries Probe Production Centers Network [MLPCN] NIH Chemical Genomics Center [NCGC] MLPCN Grant: R03 MH090808-01A1 Assay Submitter (PI): Petr Kalab NCGC Assay Overview: The small GTPase Ran regulates transport of macromolecules between the nucleus and the cytoplasm (nuclear transport) and has important functions in mitotic spindle assembly, nuclear envelope (NE) formation and nuclear pore complex (NPC) assembly. RanGTP gradient is thought to promote spindle assembly by providing a spatial clue to microtubule nucleation and Aurora A activation. Because the localized release and binding of importin alpha cargo relays this spatial clue to SAFs, inhibitors of the Rango - importin beta complex can then be used in further understanding their role in cell cycle specifically in mitosis progression. […] Activation of Aurora A has been linked to different types of cancer and a number of Aurora kinase inhibitors are being developed as potential canter therapeutics therefore, identified inhibitors of this complex could be developed into potential anti-mitotic probes for cancer treatment. Purified recombinant proteins Rango and importin beta were provided by the assay submitter. The assay used a fluorescence resonance energy transfer (FRET) Rango biosensor that contains the IBB of human snurportin 1 flanked by yellow fluorescent protein (EYFP) at the amino terminus and cerulean CFP10 at the carboxy terminus. […] Inhibitors will therefore be identified based on the ability to interfere with the FRET signal decrease. DMSO treated and no importin beta (buffer only) wells were used as negative and positive controls respectively. FRET readings were obtained at two time points. FRET reading prior to importin beta addition (pre-read) were used flag potential compound interference; FRET reading after importin beta addition (post-read) were used to identify inhibitors using the FRET ratio parameter.
NCGC Assay Protocol Summary: Two and a half uL/well of Rango-buffer solution (50 nM Rango, 1x PBS, 1mM DTT, 0.02% Tween-20, 0.1% BSA final concentrations) was dispensed into 1536-well assay plates (Greiner, solid black medium-binding plates) with Aurora Discovery BioRAPTR Flying Reagent Dispenser (FRD; Beckton-Dickenson). Compound solution (23 nL) was transferred to the assay plate using Kalypsys pin tool equipped with a 1536-pin tool and incubated at room temperature for 5 min followed by a FRET pre-read using the PerkinElmer Envision plate reader. Two and a half uL/well of Importin beta - buffer solution (0.125 microM importin beta, 1x PBS, 1mM DTT, 0.02% Tween-20, 0.1% BSA final concentrations) were then added and incubated at room temperature giving a final reaction volume of 5uL. After 45min FRET post-read was obtained via the Envision plate reader using the same optics and settings as the pre-read (CFP/YFP optimized dual optical module D450/D505; excitation mirror CFP 430/24 nm; and emission filters CFP 486/10 nm and YFP 530/10 nm).
For orientation: Quantitative high-throughput screening tests each substance at several concentrations.
As for `O=C1NCC(c2ccccc2)(c2ccccc2)C(=O)N1`, the Potency result is “inactive”.

`CC(=O)OC1CCC2(C)C(=CCC3C4CC(=O)N(O)C(=O)C4(C)CCC32)C1` (configuration not stated): the Potency entry was “inactive”. Consider `O=c1[nH]c(=S)[nH]c(O)c1/C=C1\C=Nc2ccccc21`, for which the Potency result is “inactive”. For `CN1CCC(N(C)C(=O)c2ccc(Cl)c(S(=O)(=O)Nc3ccc(Cl)cc3)c2)CC1`, the Potency entry is “inactive”.

As to `O=C1CC(C(=O)O)NC(=S)N1` (configuration not stated), the Potency entry was “inactive”. Next, `Cc1ccc(C)c(S(=O)(=O)N(C)c2ccc(OC(=O)C3CCN(C(=O)c4ccc(F)cc4)CC3)cc2)c1`: “inactive”; `COc1ccc(C(=O)Nc2cccc(/C=C(/CCC(=O)O)c3nc4ccccc4s3)c2)cc1`: “inactive”. As for `O=C1COc2c1ccc(O)c2O`, the Potency entry is “inactive”. In the case of `COc1ccc(-c2nnc(-c3ccc4ccccc4c3)o2)cc1`, the Potency result was “inactive”. As to `CC(=O)c1cccc(-c2ccc(CN3C(CC(C)C)C(=O)N(Cc4cn(CC5CCCCC5)nn4)CCS3(=O)=O)cc2)c1` (configuration not stated), the Potency entry was “inactive”. Turning to `Cn1c(N)cc(=O)n(C)c1=S`, the Potency entry was “inactive”. For `Nc1ccc2[nH]c(=S)sc2c1` the value was “inactive”; for `Cc1nc(N)sc1-c1ccccc1`, “inactive”; for `COc1ccc(Nc2ccc3ccccc3c2)cc1`, “inactive”.

Regarding `O=C(CCC(=O)N1CCN(S(=O)(=O)c2ccc(Cl)cc2)CC1)NCc1cccc(C(F)(F)F)c1`, the Potency result is “inactive”.

`CCOC(=O)C(CO)NC(=O)C1(NC(C)=O)CCCC1` (configuration not stated) (Ac-[Ac5c]-[ξS]-OEt): the Potency result is “inactive”. For `CCN1CCC(O)(/C=C/c2ccc(C)cc2)C(C(=O)/C=C/c2ccc(C)cc2)C1` (configuration not stated) the value was “inactive”; for `COC(=O)Cc1c(-c2[nH]c3ccccc3c2CC(=O)OC)[nH]c2ccccc12`, “inactive”. For `CC1(C)C(=O)CCC2(C)C1=CCC1C2C(=O)CC2(C)C1CCC2(O)C(=O)CO` (configuration not stated) the value was “inactive”; for `C#CCOCCOCCOCCNc1nc(N2CCOCC2)nc(N2CCN(C(=O)[C@H](Cc3ccc(O)cc3)n3cc(CCO)nn3)CC2)n1`, “inactive”; for `CSc1ncnc2c1ncn2CC(=O)C1CCC2C3CCC4=CC(=O)CCC4(C)C3CCC12C` (configuration not stated), “inactive”.

With `COc1ccc(/C=C/C(=O)OCC(=O)N2CCN(S(=O)(=O)c3ccc(C)cc3C)CC2)cc1OC`, the Potency entry was “inactive”. For `CN(C)c1ccc(CSc2ccccc2)cc1`, the Potency result was “inactive”. Next, `Cc1cccc(CC2(O)C(=O)Nc3ccccc32)n1` (configuration not stated): “inactive”; `O=C(Cc1ccc(NC(=O)C2CCCN(C(=O)CCc3ccccc3)C2)cc1)Nc1ccc(C(=O)N2CCOCC2)cc1` (configuration not stated): “inactive”. Next, `O=C(Cc1ccc(S(=O)(=O)N2CCOCC2)s1)Nc1ccc(Br)c(C(F)(F)F)c1`: “inactive”; `CN(CCc1ccccc1)C(=O)c1cccc(NC(=O)Cc2cccc(NC(=O)C3CCCN(C(=O)CCc4ccccc4)C3)c2)c1` (configuration not stated): “inactive”; `COc1ccc(CNCCCNCc2ccc(OC)c(OC)c2)cc1OC`: “inactive”. For `CCOc1cc(C=NNC(=O)CCCC(=O)NN=Cc2ccc(O)c(OCC)c2)ccc1O` the value was “inactive”; for `COc1ccc(Br)cc1/C=N/Nc1ccc(S(=O)(=O)Nc2ccccc2C(=O)O)cc1[N+](=O)[O-]`, “inactive”. For `O=C(NN=Cc1ccccc1O)NN=Cc1ccccc1O`, the Potency result is “inactive”. Next, `O=C(NNC(=O)c1ccccc1O)c1ccccc1O`: “inactive”; `CCCN(CCC)S(=O)(=O)c1cc2c(cc1Br)CCN2C(=O)CC`: “inactive”; `CCOc1ccccc1NC(=S)C(=C([O-])c1ccc2c(c1)OCCO2)[n+]1ccc(CC)cc1`: “inactive”. For `COc1ccc(N=C2C=CC(=O)O2)cc1` the value was “inactive”; for `Cc1cccc(C=CC(=O)c2ccc(Cl)cc2)c1`, “inactive”. With `COc1ccc(CCNC(=O)COc2cc(C)cc3oc(=O)c(C)c(C)c23)cc1OC`, the Potency entry was “inactive”.
